# Screens from PubChem BioAssay.
# CYP2C9 inhib – blockers of cytochrome P450 2C9 activity – biochemical, luminescence, ADME assay, primary screen; AID 777, 2007; hit rate 20% among 96,000; P11712; inhibition, % at 5 µM; CYP2C9 Supersomes, luciferin-H conversion;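 active means blocking of liver enzyme CYP2C9 beyond about 50% at 5 µM, limit read from the data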
# Target sequence (P11712 whole entry, looked up): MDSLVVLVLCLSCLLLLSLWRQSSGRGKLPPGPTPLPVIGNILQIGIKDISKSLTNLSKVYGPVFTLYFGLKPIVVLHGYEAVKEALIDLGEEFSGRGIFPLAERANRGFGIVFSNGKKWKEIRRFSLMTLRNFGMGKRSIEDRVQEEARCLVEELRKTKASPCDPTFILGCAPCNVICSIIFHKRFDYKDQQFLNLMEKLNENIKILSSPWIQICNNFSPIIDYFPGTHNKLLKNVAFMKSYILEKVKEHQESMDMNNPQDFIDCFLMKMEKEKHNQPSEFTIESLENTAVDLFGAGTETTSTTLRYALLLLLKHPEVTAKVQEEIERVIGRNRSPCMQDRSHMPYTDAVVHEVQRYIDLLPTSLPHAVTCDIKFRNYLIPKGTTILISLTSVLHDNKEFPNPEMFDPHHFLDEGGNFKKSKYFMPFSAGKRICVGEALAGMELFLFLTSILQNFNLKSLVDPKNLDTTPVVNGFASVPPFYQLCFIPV
# CYP2C9 act – human CYP2C9 activators, primary screen, biochemical, luminescence; AID 1024, 2008; recombinant CYP2C9, luciferin-H conversion; hits give high values; factor 1 = untreated enzyme, 0 = blocked; activation factor at 5 µM; hit rate 1.4% among 96,000; Cytochrome P450 2C9 (Homo sapiens), P11712;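 active means activation factor of 2 or more for CYP2C9 at a 5 µM dose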;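 further: 0 = sulfaphenazole-blocked wells and 1 = vehicle-only wells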
# MRP1 act – H69AR viability gain despite doxorubicin, primary screen, MRP-1 activator project, H69AR cells, CellTiter-Glo. hit rate 0.61% among 140,000. viability increase, % at 10 µM. viability rescue;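 active means viability gain under doxorubicin at or above a set limit, the compound median plus 3 SD, cut at about 4.7% in these data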;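 further: MRP-1 overexpressing cells given doxorubicin 25 µM after compound pretreatment; 18-22 h compound pretreatment then 72 h with doxorubicin before readout; 0% = doxorubicin-only wells and 100% = vehicle-treated cells without doxorubicin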
# CYP2C19 act – human CYP2C19 activators, primary screen, biochemical, luminescence. Cytochrome P450 2C19 (Homo sapiens), P33261. recombinant CYP2C19, luciferin-H EGE luminescence; hits give high values; 0 = fully inhibited enzyme, 1 = untreated enzyme. activation factor at 5 µM. 96,000 tested, under 10 active. AID 1025, 2008;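 active means activation factor of at least 2 at 5 µM in the primary screen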;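 further: 0 = wells with 2.5 mM tranylcypromine and 1 = vehicle-only wells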
# MRP reversal – reversal of MRP1-mediated doxorubicin resistance, primary screen, H69AR cells, doxorubicin co-treatment; H69AR cells + 2 uM doxorubicin, CellTiter-Glo, 72 h; differential viability (reversal), % at 10 µM; hit rate 0.04% among 85,000; AID 602, 2007;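 active means viability drop by adding the cancer drug above about 55%, with treated viability meeting a 40% cutoff, limit read from the data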;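 further: viability without doxorubicin minus viability with 2 µM doxorubicin for each compound; larger differential means the compound sensitizes cells more to doxorubicin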
# CYP2C19 inhib – blockers of cytochrome P450 2C19 activity – biochemical, luminescence, ADME assay, primary screen; P33261; CYP2C19 Supersomes, luciferin-H EGE luminescence, 30 min; inhibition, % at 5 µM; hit rate 21% among 96,000; AID 778, 2007;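 active means CYP2C19 inhibition above a set limit at 5 µM in the primary screen, cut at about 50% in these data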;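 further: plate controls were negative control wells for no effect and 2.5 mM tranylcypromine positive control for full effect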
# Active calls of the source: *; . = no result shown. This is a sample that favours compounds with a hit; in the whole collection about 21% have one here.
SMILES,CYP2C9 inhib,CYP2C9 act,MRP1 act,CYP2C19 act,MRP reversal,CYP2C19 inhib
O=S(=O)(Nc1ccccc1)c1ccc(F)cc1,72*,0.3,-1,0.1,1,92*
O=C(COC(=O)c1cccc(C(=O)OCC(=O)NCc2ccc(F)cc2)n1)NCc1ccc(F)cc1,.,.,-3,.,.,.
COCn1c(-c2ccc(OC)c(OC)c2)nc2ccccc21,5,0.9,-2,0.8,13,18
Cc1cccc(/C=C2/S/C(=N/N=C3\CC4CCC3(C)C4(C)C)NC2=O)c1 (stereo not drawn),17,0.8,-4,1.1,.,-13
O=C(O)CN1CCN(Cc2ccc(F)cc2Cl)C1=O,.,.,2,.,-5,.
Cc1cc(NC(=O)CSc2nnc(-c3ccc(Br)o3)n2Cc2ccccc2)no1,66*,0.3,-2,0.4,-1,58*
CC(=O)c1sc2nc(=O)c(C)nn2c1C,-12,1.1,1,1.1,6,-5
COc1ccc(CSc2nc3ccccc3[nH]2)cc1,63*,0.4,0,0.5,.,48
CCn1cc(C(=O)Nc2nncs2)c(=O)c2cc(F)c(N3CCN(C(=O)c4ccco4)CC3)cc21,.,.,.,.,9,.
CCc1ccccc1NC(=O)Cn1nc(C(F)(F)F)cc1C1CC1,5,0.9,-1,0.2,.,83*
O=C(COC(=O)Cc1ccccc1F)Nc1ccc(SC(F)F)cc1,.,.,0,.,.,.
C=CCn1c(SCC(=O)NC)nc2sc3c(c2c1=O)CCC3,59*,0.4,-1,0.6,.,39
CCOC(=O)CSc1nc(Nc2ccc3c(c2)OCO3)c2ccccc2n1,98*,0,1,0.1,-6,86*
COc1ccc(C(=O)NCCn2cc(SCC(=O)Nc3nnc(C)s3)c3ccccc32)cc1,.,.,7.9*,.,-35,.
COc1ccc(C)cc1S(=O)(=O)N(C)CC(=O)NC1CCCC1,.,.,-1,.,.,.
CC(=O)CCc1c[nH]c2c(C(=O)O)cccc12,-23,1.2,0,1.1,11,-13
CC(=O)OC[C@H]1O[C@H](C/C=N/OC[C@@H](O)[C@H]2O[C@@H]3OC(C)(C)O[C@@H]3[C@H]2O)C=C[C@@H]1OC(C)=O,.,.,-1,.,.,.
COC(=O)c1sc(S(=O)(=O)Nc2ccc3cn[nH]c3c2)c(C(=O)OC)c1C,92*,0.1,-1,0.5,-3,52*
CS(=O)(=O)N(CCc1ccccc1)CC(=O)NCc1ccccn1,18,0.8,-1,0.6,-13,36
CCn1c(C)nc2cc(S(=O)(=O)N3CCCC3)ccc21,-35,1.3,-1,0.9,15,13
Cc1ccc(C2C3=C(CC(C)(C)CC3=O)Nc3[nH]c(=S)[nH]c(=O)c32)cc1 (stereo not drawn),70*,0.3,-1,0.6,7,40
COC(=O)c1ccccc1NC(=O)C1CCCN(S(=O)(=O)c2ccc(OC)cc2)C1 (stereo not drawn),73*,0.3,-2,0.5,2,54*
Cc1cc(C)cc(NC(=O)N2CCCC2C(=O)Nc2ccc(-n3cnnn3)c(C)c2)c1 (stereo not drawn),10,0.9,-2,0,-12,96*
COc1ccc(-c2cc(=O)oc3cc(OC(=O)C4CCCCC4)c(Cl)cc23)cc1,.,.,-4,.,.,.
CN(CC(=O)NCc1ccccn1)S(=O)(=O)c1ccc(Cl)cc1,-10,1.1,-2,0.9,-10,8
SMILES,CYP2C9 inhib,CYP2C9 act,MRP1 act,CYP2C19 act,MRP reversal,CYP2C19 inhib
COc1cnn(-c2ccccc2)c(=O)c1SCc1ccc(Cl)cc1Cl,47,0.5,0,0.3,.,67*
COc1ccc(C)cc1S(=O)(=O)Nc1cc(Cl)ccc1Cl,.,.,-2,.,3,.
O=C(Nc1ccc(N2CCOCC2)c(Cl)c1)c1ccco1,22,0.8,1,0.9,11,14
Cc1cc(C)c(NC(=O)CSc2nnc(-c3ccncc3)n2Cc2ccco2)c(Cl)c1,92*,0.1,0,0.2,19,79*
CC12CCC(c3nnc(SCC(=O)Nc4cccc5ccccc45)nc31)C2(C)C (stereo not drawn),22,0.8,-2,0.8,.,16
Nc1ccnc(Oc2ccc(F)cc2)c1,.,.,-2,.,.,.
O=C(CCCCn1c(=O)c2ccccc2n(Cc2ccc(F)cc2Cl)c1=O)NCc1ccco1,84*,0.2,-3,0.1,-36,88*
COC(=O)Nc1nc2c(C)cccc2s1,13,0.9,-3,0.7,16,32
Cc1cc(C(F)(F)F)nc(SCC(=O)NC2CC3CCC2C3)n1 (stereo not drawn),-111,2.1*,0,0.2,35,83*
O=C(OC(C(=O)NCC1CCCO1)c1ccccn1)c1cccs1 (stereo not drawn),3,1,2,0.8,-9,21
Cc1cccc(-n2cnc3cc([N+](=O)[O-])ccc32)c1,.,.,-2,.,.,.
Cc1ccc2nc(N3CCN(S(=O)(=O)c4ccc5c(c4)OCCO5)CC3)c(C#N)cc2c1,50*,0.5,3,0.3,-24,70*
O=C(N1CCCCC1)C12CC3CC(C1)CC(C(=O)N1CCCCC1)(C3)C2,64*,0.4,-1,0.3,5,66*
CS(=O)(=O)N1CCN(C/C=C/c2ccccc2)CC1,8,0.9,0,0.6,-9,38
COc1ccc(C(=O)Nn2c(SCC(=O)NCc3ccco3)nc3ccccc3c2=O)cc1,80*,0.2,-2,0.9,-6,13
O=C(CSc1nnc(Cc2ccccc2)o1)Nc1ccc2c(c1)OCO2,94*,0.1,-4,0.4,-20,60*
COc1ccc2nc(NCc3ccccc3)[nH]c2c1,22,0.8,-2,0.2,-25,78*
Cn1ccs/c1=N\S(=O)(=O)c1ccc(Br)cc1,-141,2.4*,-4,0.6,2,37
CC1CC(C)CN(C(=S)Nc2ccc(SC(F)F)cc2)C1 (stereo not drawn),.,.,5.0*,.,.,.
Cc1nnc(SCC(=O)N2CCN(Cc3ccccc3)CC2)s1,19,0.8,0,0.1,5,89*
COc1cccc(OC)c1OCCCOc1ccc(C)cc1Br,.,.,1,.,.,.
